The values that follow come from PubChem BioAssay.

In one test the target is Calmodulin-1 (Homo sapiens) (UniProt P0DP23). Kind of test: calcium-bound CALM1 binders on microarrays, profiling panel, artefact control for SMM control-protein annotation, biochemical, small-molecule microarray, Cy5-labelled CALM1, plus calcium (AID 1112).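 Also: score merges spot fluorescence with signal to noise from triplicate slides.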 The conditions noted are these: Cy5-CALM1 binding fluorescence, higher = more signal.
For the molecule `COCCOC(=O)N1C(=O)[C@@]2(c3cc(C#CCC(C(=O)OC)C(=O)OC)ccc31)[C@H](C(=O)Nc1nc3ccccc3s1)[C@H]1C(=O)O[C@H](c3ccccc3)[C@H](c3ccccc3)N1[C@@H]2c1ccc(OCCO)cc1`, the composite z-score is -0.21.
`CCCCCCc1nc(Cc2cc(OC)c(OC)c(OC)c2)cc2c1[Si](C(C)C)(C(C)C)O[C@H]2c1ccccc1`: the composite z-score was -0.593.
Still for that read-out and setting: the result for `COC(=O)c1cccc([C@H]2OC(=CC(=O)OC(C)C)C[C@@H](c3cccc(C(=O)OC)c3)O2)c1` reads 0.144.
Regarding `C=CC[C@]1(C(=O)NCC(O)CO)COC(c2ccc(OCCCO)cc2)=N1` (some centres not stated), the composite z-score is 0.202.
On the same count and under the same terms, the result for `COC(=O)[C@@]1(Cc2ccccc2)[C@H]2c3cc(C(=O)N(C)C)n(Cc4ccc(C(F)(F)F)nc4)c3C[C@H]2CN1C(=O)c1ccccc1` reads 1.14.
Same read-out and setting: the value for `CCCNC(=O)[C@@]1(c2ccc([N+](=O)[O-])cc2)CC(=O)N(C(C)C)[C@@H]1c1ccc(CO)cc1` was 0.263.
Still for that read-out and setting: the result for `C[C@@H]1NC(=O)C([C@@H](C)OCc2ccccc2)NC(=O)[C@@]23C(=O)N[C@@H](Cc4ccccc4)C2[C@H](C)[C@@]2(C)O[C@H]2C3/C=C/C/C=C\CNC1=O` (some centres not stated) reads -1.85.
Consider `CCOC(=O)C1=C[C@@H](C(C)(C)C)N(S(=O)(=O)c2ccc(C)cc2)[C@H]1c1ccc(C#N)cc1`, for which the composite z-score came out at 0.226.

Test system in the next test: not listed separately
Kind of test: small-molecule microarray binders of probe aWnt5a, primary screen, biochemical, biotinylated probe, 635/667 nm fluorescence (AID 1113).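 Also: score merges 667 nm fluorescence intensity with signal-to-noise per printed feature.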 The conditions noted are these: higher = more signal.
On to `C=C1C(=O)C=C2CN(C(=O)c3ccccc3)[C@@](Cc3ccc(OC)cc3)(C(=O)OC)[C@@H]12`, for which the composite z-score turned out to be 0.164.
The same measure, in the same setting: the result for `COC(=O)[C@@]1(Cc2ccc(F)cc2)[C@H]2c3cc(C(=O)N(C)C)n(C)c3C[C@H]2CN1C(=O)c1ccccc1` reads 0.0095.
As to `COCCCNC(=O)[C@@]1(CCS(=O)(=O)c2ccccc2)COC(c2ccc(OCCCO)cc2)=N1`, the composite z-score is 0.0919.
Same read-out and setting: the value for `CO[C@H]1O[C@H](CO)[C@@H](OC(=O)Nc2ccc3c(c2)OCO3)[C@H](OC(=O)Nc2ccccc2-c2ccccc2)[C@H]1OC(=O)Nc1ccccc1-c1ccccc1` was 0.288.
Same read-out and setting: the value for `NC(=O)N1C(=O)C2C(C1=O)C1C=C(CCCO)C2C(C2CC2)N1Cc1sc2ccccc2c1Cl` (configuration not stated) was -0.0685.
Same read-out and setting: the value for `C=CC[C@@]1(C(=O)OC)N=C(c2ccc(OCCCO)cc2)O[C@@H]1c1ccccc1N=[N+]=[N-]` was 0.0433; that for `C=CCC(OC(C)=O)[C@@H]1[C@@H](N(Cc2ccc(-c3ccccc3)cc2)C(=O)c2cccc3ccccc23)c2cc(OCCCO)ccc2N1C(=O)Cc1ccc(OC)cc1` (some centres not stated) was -0.0405.
`CCOc1cc(C(O)C2C=CC3C(=O)N(c4ccccc4)C(=O)C3N2Nc2ccccc2F)ccc1O` (configuration not stated) yielded a composite z-score of 0.302.
`C=CCC(OC(C)=O)[C@@H]1[C@@H](N(Cc2cc3ccccc3o2)C(=O)c2cccc3ccccc23)c2cc(OCCCO)ccc2N1C(=O)c1ccc2ccccc2n1` (some centres not stated) registered a composite z-score of -0.0346.
On the same count and under the same terms, the value for `COc1ccc(C(O)C2C=CC3C(=O)N(C)C(=O)C3N2N(c2ccccc2)c2ccccc2)cc1` (configuration not stated) was 0.0102; that for `O=C1O[C@@H](c2ccccc2)[C@@H](c2ccccc2)N2[C@@H](c3ccc(OCCO)cc3)[C@]3(C(=O)Nc4ccc(C#CC5(O)CCCCCC5)cc43)[C@@H](C(=O)Nc3nc4ccccc4s3)[C@H]12` was 0.0775.
Still for that read-out and setting: the result for `COCCOC(=O)N1C(=O)[C@@]2(c3cc(C#CCCO)ccc31)[C@H](C(N)=O)[C@H]1C(=O)O[C@H](c3ccccc3)[C@H](c3ccccc3)N1[C@@H]2c1ccccc1OCCO` reads -0.0445; that for `CC1CC/C=C\[C@H]2OC34C=CCN(C(C)(C)C)C(=O)[C@H]3N(CCCO)C(=O)[C@@H]4C2C(=O)O1` (some centres not stated), -0.105.
Molecule `COc1ccc([Si](C)(C)[C@H]2[C@H](CC(=O)N3Cc4ccccc4C[C@H]3CO)O[C@@]3(C(=O)N(C)c4ccccc43)[C@@H]2C)cc1` registered a composite z-score of -0.124.
Consider `Cc1ccc(S[C@]2(C(=O)NCCCN(C)C)CC(=O)N(C3Cc4ccccc4C3)[C@@H]2c2ccc(CO)cc2I)cc1`, for which the composite z-score amounted to 0.0792.
The molecule `O=C1O[C@H](c2ccccc2)[C@H](c2ccccc2)N2[C@H]1[C@@H](C(=O)N1CCN(c3ncccn3)CC1)[C@]1(C(=O)Nc3ccc(C#CCCO)cc31)[C@H]2c1ccc(O)cc1` showed a composite z-score of 0.0215.
Take `[N-]=[N+]=Nc1ccccc1C[C@]1(C(=O)N2CCOCC2)N=C(c2ccc(OCCCO)cc2)O[C@H]1c1ccccc1N=[N+]=[N-]`: the composite z-score is 0.145.
`COc1ccc(C(=O)Nc2ccc(CN3C(=O)[C@@]4(O[C@@H](CCn5cc(CCO)nn5)[C@H]([Si](C)(C)c5ccc(OC)cc5)[C@H]4C)c4ccccc43)cc2)cc1`: the composite z-score came out at 0.0433.
As to `NC(=O)NCC#Cc1ccc2c(c1)[C@]1(C(=O)N2)[C@H](c2ccc(OCCO)cc2)N2[C@H](c3ccccc3)[C@H](c3ccccc3)OC(=O)[C@H]2[C@@H]1C(=O)NC[C@H](O)c1ccccc1`, the composite z-score was -0.0572.
